Inconclusive results are not listed. Where a call stands in place of a potency, no number is given. Unmarked numbers belong to inactive results. Activity calls are given as the source filed them. Unless noted, calls come from the whole dose curve; as a rule, active = well fitted curve in the direction sought with a large enough effect in the repeat runs; inconclusive = weak or mixed curves; inactive = no such curve, though single readings can be large; an effect the other way counts as inactive or inconclusive.
Tests used:
[1] = qHTS assay to identify small molecule antagonists of the estrogen related receptor (ERR) signaling pathway from Tox21 library - cell viability counter screen (AID 1224834); note: nearly all actives have a fitted effect of over 30% in size
Procedure, shortened: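 CellTiter-Fluor fluorescence, read after 30 min at 37 C, measures viability of ERR cells. Cells plated at 2,000/well and incubated 6 h before pin-tool compound addition, then exposed 17.5 hours at 37 C.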

[2] = biological target: Luciferin 4-monooxygenase (Photinus pyralis) (UniProt P08659); assay: qHTS assay to identify small molecule inhibitors of firefly luciferase (AID 1224835); note: nearly all actives have a fitted effect of over 25% in size; note: potency is the fitted concentration of half-maximal effect
Procedure, shortened: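 Quantitative HTS format; KM concentrations of both substrates. Purified P. pyralis FLuc activity quantified from luminescence images.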

[3] = qHTS assay to identify small molecule agonists of the constitutive androstane receptor (CAR) signaling pathway - cell viability counter screen (AID 1224836); note: series mostly up to about 92 µM; nearly all actives have a fitted effect of over 45% in size
Procedure, shortened: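 23 h treatment, 37 C, 5% CO2. Cell line: HepG2 stably expressing hCAR with a CYP2B6-2.2kb construct. Co-treatment: PK11195, 0.75 uM final. Read-out: CellTiter-Fluor fluorescence intensity.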

[4] = qHTS assay to identify small molecule antagonists of the constitutive androstane receptor (CAR) signaling pathway - cell viability counter screen (AID 1224837); note: series mostly up to about 92 µM; nearly all actives have a fitted effect of over 45% in size
Procedure, shortened: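 Cytotoxicity counter-screen: CellTiter-Fluor fluorescence after 23 h compound exposure (15-point qHTS) in double-stable HepG2-CYP2B6-hCAR cells, with 50 nM CITCO added.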

[5] = qHTS assay to identify small molecule antagonists of the estrogen related receptor signaling pathway with the pleiotropic PPARgamma coactivator (PGC) from Tox21 10K library - cell viability counter screen (AID 1224840; active = well fitted cell-killing curve with a large enough effect in the repeat runs, not every such curve was filed as active; note: nearly all actives have a fitted effect of over 40% in size)
Procedure, shortened: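 Counter-screen for cytotoxicity: after 17.5 h compound exposure at 37 C, CellTiter-Fluor reagent added to PGC/ERR cells for 30 min and fluorescence read. Cells were seeded at 2,000 per well 6 h before dosing.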

[6] = biological target: Thyrotropin receptor (Homo sapiens) (UniProt P16473); assay: qHTS assay to identify small molecule agonists of the thyroid stimulating hormone receptor (TSHR) signaling pathway (AID 1224843; calls by dose curve; note: nearly all actives have a fitted effect of over 45% in size)
Procedure, shortened: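 Compounds are titrated over 15 concentrations, in triplicate, onto TSHR-HEK293 cells seeded at 800/well. Plates sit 30 min at room temperature before cAMP-d2 and anti-cAMP cryptate are added; signal is read after a further hour.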

[7] = qHTS assay to identify small molecule agonists of the estrogen related receptor signaling pathway with the pleiotropic PPARgamma coactivator (PGC) from Tox21 10K library (AID 1224842); note: nearly all actives have a fitted effect of over 15% in size
Procedure, shortened: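 PGC/ERR reporter cells (NTP line) were seeded 2,000 per well, rested 6 h at 37 C/5% CO2, then pin-dosed with compounds in DMSO for 18 h at 37 C; luciferase read by One-Glo luminescence after 30 min at room temperature.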

[8] = biological target: Nuclear receptor subfamily 1 group I member 3 (Homo sapiens) (UniProt Q14994); assay: qHTS assay to identify small molecule antagonists of the constitutive androstane receptor (CAR) signaling pathway (AID 1224838);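 note: HepG2 cells stably expressing hCAR with CYP2B6 luciferase reporter stimulated by CITCO; nearly all actives have a fitted effect of over 40% in size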
Procedure, shortened: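 Antagonism measured as luciferase signal (ONE-Glo, 30 min, room temperature) in CAR-stimulated cells: HepG2-CYP2B6-hCAR double-stable line exposed 24 hr at 37 C to compound in a 15-point series plus 50 nM CITCO.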

[9] = biological target: Nuclear receptor subfamily 1 group I member 3 (Homo sapiens) (UniProt Q14994); assay: qHTS assay to identify small molecule agonists of the constitutive androstane receptor (CAR) signaling pathway (AID 1224839);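 note: HepG2 cells stably carrying human CAR and a CYP2B6 luciferase reporter; series mostly up to about 92 µM; nearly all actives have a fitted effect of over 15% in size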
Procedure, shortened: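 Compounds tested at 15 concentrations on HepG2 cells stably harbouring hCAR and CYP2B6-2.2kb reporter constructs, co-treated with PK11195 (0.75 uM final), 24 h at 37 C; luminescent reporter signal quantified.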

[10] = qHTS assay to identify small molecule antagonists of the estrogen related receptor signaling pathway with the pleiotropic PPARgamma coactivator (PGC) from Tox21 10K library (AID 1224841; call rule not given here; note: series mostly up to about 92 µM; actives are mostly falling curves and most rising ones were filed inactive; nearly all actives have a fitted effect of over 50% in size)
Procedure, shortened: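 Luminescence (One-Glo, 30 min at room temperature) after 18 h compound treatment at 37 C of PGC/ERR reporter cells plated at 2,000 cells/well and settled 6 h beforehand.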

Sequence of Thyrotropin receptor (Homo sapiens) (P16473 whole entry, looked up): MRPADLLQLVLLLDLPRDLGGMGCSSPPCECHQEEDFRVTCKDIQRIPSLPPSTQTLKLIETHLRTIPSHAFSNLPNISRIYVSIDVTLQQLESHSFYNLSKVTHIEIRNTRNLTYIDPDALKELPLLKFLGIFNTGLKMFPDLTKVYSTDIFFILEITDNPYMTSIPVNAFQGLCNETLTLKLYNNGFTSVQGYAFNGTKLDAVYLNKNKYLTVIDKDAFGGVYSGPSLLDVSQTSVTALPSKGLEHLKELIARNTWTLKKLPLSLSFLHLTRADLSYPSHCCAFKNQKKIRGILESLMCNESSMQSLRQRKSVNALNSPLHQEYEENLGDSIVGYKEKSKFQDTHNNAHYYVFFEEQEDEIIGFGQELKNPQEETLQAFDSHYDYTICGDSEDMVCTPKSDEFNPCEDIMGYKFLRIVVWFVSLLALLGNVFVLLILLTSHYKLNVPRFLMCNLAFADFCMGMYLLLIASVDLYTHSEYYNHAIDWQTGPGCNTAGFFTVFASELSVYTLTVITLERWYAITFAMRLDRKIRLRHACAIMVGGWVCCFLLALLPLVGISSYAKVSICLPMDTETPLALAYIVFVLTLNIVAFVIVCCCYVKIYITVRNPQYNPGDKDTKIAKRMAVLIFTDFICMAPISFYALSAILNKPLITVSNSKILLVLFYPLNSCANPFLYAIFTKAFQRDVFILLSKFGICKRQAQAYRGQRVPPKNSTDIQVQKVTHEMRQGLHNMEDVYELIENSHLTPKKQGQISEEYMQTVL
Sequence of Nuclear receptor subfamily 1 group I member 3 (Homo sapiens) (Q14994 whole entry, looked up): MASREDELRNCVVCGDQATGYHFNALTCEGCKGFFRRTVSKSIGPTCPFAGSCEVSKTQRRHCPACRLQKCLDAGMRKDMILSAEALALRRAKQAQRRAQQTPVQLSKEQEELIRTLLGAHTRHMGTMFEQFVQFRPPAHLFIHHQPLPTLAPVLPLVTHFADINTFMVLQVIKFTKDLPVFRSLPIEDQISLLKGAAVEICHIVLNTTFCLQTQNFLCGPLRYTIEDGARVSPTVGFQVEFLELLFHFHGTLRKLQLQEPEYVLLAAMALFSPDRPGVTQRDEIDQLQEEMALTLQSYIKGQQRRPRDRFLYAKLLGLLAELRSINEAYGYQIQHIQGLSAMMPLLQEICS
Sequence of Luciferin 4-monooxygenase (Photinus pyralis) (P08659 whole entry, looked up): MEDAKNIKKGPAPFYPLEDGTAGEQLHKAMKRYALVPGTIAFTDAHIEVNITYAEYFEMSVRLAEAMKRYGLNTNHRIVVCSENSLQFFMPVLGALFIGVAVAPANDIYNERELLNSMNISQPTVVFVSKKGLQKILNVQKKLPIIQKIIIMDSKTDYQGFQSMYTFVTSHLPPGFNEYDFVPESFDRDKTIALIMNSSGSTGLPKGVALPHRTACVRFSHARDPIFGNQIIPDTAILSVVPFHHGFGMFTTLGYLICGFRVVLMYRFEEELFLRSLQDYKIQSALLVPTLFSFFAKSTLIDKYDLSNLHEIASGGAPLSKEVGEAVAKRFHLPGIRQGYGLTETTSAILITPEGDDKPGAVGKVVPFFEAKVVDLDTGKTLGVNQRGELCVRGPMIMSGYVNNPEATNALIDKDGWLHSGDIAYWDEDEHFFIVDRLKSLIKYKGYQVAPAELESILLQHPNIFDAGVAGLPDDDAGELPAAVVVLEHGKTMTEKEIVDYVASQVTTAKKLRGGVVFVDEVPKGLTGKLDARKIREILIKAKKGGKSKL

SMILES	Potency [1]	Potency [2]	outcome [3]	outcome [4]	outcome [5]	Potency [6]	Potency [7]	Potency [8]	Potency [9]	Potency [10]
CC(=O)NC(=O)c1ccccc1O	inactive	inactive	inactive	inactive	inactive	inactive				
C[N+](C)(CCOc1ccccc1)Cc1cccs1	inactive	inactive	inactive	inactive	inactive	inactive	inactive			
C[N+]1(C)CCCC(OC(=O)C(O)(c2ccccc2)c2ccccc2)C1 (configuration not stated)	inactive	inactive	inactive	inactive	inactive					
CC[N+](C)(CC)CCOC(=O)C1c2ccccc2Oc2ccccc21	inactive	inactive	inactive	inactive	inactive	inactive				
O=C(O)CNC(=O)c1ccccc1	inactive	inactive	inactive	inactive	inactive	inactive				
O=C(O)CC(C(=O)O)S(=O)(=O)O (configuration not stated)	inactive	inactive	inactive		inactive	inactive	inactive	inactive	inactive	
C=CN1CCCCCC1=O	inactive	inactive	inactive	inactive	inactive	inactive				
CO[C@@]1(NC(=O)CSC[C@@H](N)C(=O)O)C(=O)N2C(C(=O)O)=C(CSc3nnnn3C)CS[C@@H]21	inactive	inactive	inactive	inactive	inactive	inactive	inactive			
CC(C)c1ccc2ncccc2c1	inactive	31.7 µM (active)	inactive		inactive		inactive	inactive	inactive	
FB(F)F	inactive	inactive	inactive	inactive	inactive	inactive	inactive			
CCOCC(C)O (configuration not stated)	inactive	inactive	inactive	inactive	inactive	inactive	inactive			inactive
CCCC(=O)O[C@]1(C(=O)CC)CC[C@H]2[C@@H]3CCC4=CC(=O)CC[C@]4(C)[C@H]3[C@@H](O)C[C@@]21C	inactive	inactive	inactive	inactive	inactive					
CCCCS(=O)(=O)N[C@@H](Cc1ccc(OCCCCC2CCNCC2)cc1)C(=O)O	inactive	inactive	inactive	inactive	inactive	inactive				
CC1=CC(=O)[C@H]2C[C@@H]1C2(C)C	inactive	inactive	inactive	inactive	inactive					
Cc1ccc(C(=O)c2ccc(CC(=O)O)n2C)cc1	inactive	15.5 µM (active)	inactive		inactive	inactive	inactive	inactive	inactive	inactive
NC(CCC(=O)O)C(=O)O (configuration not stated)	inactive	inactive	inactive		inactive	inactive		inactive	inactive	
C=CC(=O)OCCCl	inactive	inactive	inactive	inactive	inactive					

SMILES	Potency [1]	Potency [2]	outcome [3]	outcome [4]	outcome [5]	Potency [6]	Potency [7]	Potency [8]	Potency [9]	Potency [10]
Cc1ccc(C(=O)c2ccccc2)cc1	inactive	31.7 µM (active)	inactive		inactive			inactive		
CCCCCCCC1CCCC1=O (configuration not stated)	inactive	inactive	inactive	inactive	inactive	inactive				
COc1cc(C(=O)OC(COCCC(C)C)CN2CCOCC2)cc(OC)c1OC (configuration not stated)	inactive	inactive	inactive		inactive	inactive		inactive	inactive	
CCOC(=O)c1ccccc1	inactive	inactive	inactive	inactive	inactive		inactive			
CC(C)(C#N)Nc1nc(Cl)nc(NC2CC2)n1	inactive	inactive	inactive		inactive	inactive		inactive	inactive	
CCCc1ncc(C[n+]2ccccc2C)c(N)n1	inactive	inactive	inactive	inactive	inactive					
CC(C)(N)C#N	inactive	inactive	inactive	inactive	inactive		inactive			
CCN1C=CN(C)C1C (configuration not stated)	inactive	inactive	inactive	inactive	inactive	inactive	inactive			
N[C@H](C(=O)O)[C@@H](O)c1ccc(O)c(O)c1	inactive	inactive	inactive	inactive	inactive	inactive				
NC(=O)Cc1cccc2ccccc12	inactive	inactive	inactive		inactive	inactive		inactive	inactive	
CCCCCCCCCC[N+](C)(C)[O-]	inactive	inactive	inactive	inactive	inactive		inactive			inactive
C=C(C)C(=O)OCC(O)CO (configuration not stated)	inactive	inactive	inactive		inactive	inactive	inactive	inactive	inactive	inactive
[Ca+2]	inactive	inactive	inactive	inactive	inactive	inactive				
CC(=O)OCC(=O)[C@@]1(O)[C@H](C)C[C@H]2[C@@H]3CCC4=CC(=O)C=C[C@]4(C)[C@@]3(F)[C@@H](O)C[C@@]21C	inactive	inactive	inactive	inactive	inactive	inactive	inactive			
O=C(O)CNC(=O)c1ccc(CO)o1	inactive	inactive	inactive	inactive	inactive					
CC(=O)N[C@H]1[C@H]([C@H](O)[C@H](O)CO)OC(C(=O)O)=C[C@@H]1N=C(N)N	inactive	inactive	inactive	inactive	inactive	inactive				
